First the molecules themselves.
T1: RBFOX1 RRM (Homo sapiens, UniProt Q9NWB1 109-208)
T1 sequence: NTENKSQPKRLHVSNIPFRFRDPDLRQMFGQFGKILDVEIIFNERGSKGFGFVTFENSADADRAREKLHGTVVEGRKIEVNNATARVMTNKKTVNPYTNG

B1: AUUACAG (DNA:RNA)
RNA: GGGAGACCGGAAUUCAGAUUGUCCAUUACAGUUAAAUCCCGUCGUAGCCACCA
DNA 1: CAATCTGAATTCCGGTCTCCC
DNA 2: TGGTGGCTACGACGGGATT
B2: GUCGCUU (DNA:RNA)
RNA: B1 RNA with A25G, U27C, A28G, A30U, G31U
DNA 1: CAATCTGAATTCCGGTCTCCC
DNA 2: TGGTGGCTACGACGGGATT
B3: GUCCGCC (DNA:RNA)
RNA: B1 RNA with A25G, U27C, A28C, C29G, A30C, G31C
DNA 1: CAATCTGAATTCCGGTCTCCC
DNA 2: TGGTGGCTACGACGGGATT
B4: GCCUGCG (DNA:RNA)
RNA: B1 RNA with A25G, U26C, U27C, A28U, C29G, A30C
DNA 1: CAATCTGAATTCCGGTCTCCC
DNA 2: TGGTGGCTACGACGGGATT
B5: ACCUGCA (DNA:RNA)
RNA: B1 RNA with U26C, U27C, A28U, C29G, A30C, G31A
DNA 1: CAATCTGAATTCCGGTCTCCC
DNA 2: TGGTGGCTACGACGGGATT
B6: CGCUGCA (DNA:RNA)
RNA: GGGAGACCGGAAUUCAGAUUGUCCCGCUGCAUUAAAUCCCGUCGUAGCCACCA
DNA 1: CAATCTGAATTCCGGTCTCCC
DNA 2: TGGTGGCTACGACGGGATT
B7: GCCUGCA (DNA:RNA)
RNA: B6 RNA with C25G, G26C
DNA 1: CAATCTGAATTCCGGTCTCCC
DNA 2: TGGTGGCTACGACGGGATT
B8: GCCUGCC (DNA:RNA)
RNA: B6 RNA with C25G, G26C, A31C
DNA 1: CAATCTGAATTCCGGTCTCCC
DNA 2: TGGTGGCTACGACGGGATT
B9: CUGUAGC (DNA:RNA)
RNA: B6 RNA with G26U, C27G, G29A, C30G, A31C
DNA 1: CAATCTGAATTCCGGTCTCCC
DNA 2: TGGTGGCTACGACGGGATT
B10: CGCACUC (DNA:RNA)
RNA: B6 RNA with U28A, G29C, C30U, A31C
DNA 1: CAATCTGAATTCCGGTCTCCC
DNA 2: TGGTGGCTACGACGGGATT
B11: AAGUAUU (DNA:RNA)
RNA: B1 RNA with U26A, U27G, A28U, C29A, A30U, G31U
DNA 1: CAATCTGAATTCCGGTCTCCC
DNA 2: TGGTGGCTACGACGGGATT
B12: CCUAUCU (DNA:RNA)
RNA: B1 RNA with A25C, U26C, C29U, A30C, G31U
DNA 1: CAATCTGAATTCCGGTCTCCC
DNA 2: TGGTGGCTACGACGGGATT
B13: UCGUAUU (DNA:RNA)
RNA: B6 RNA with C25U, G26C, C27G, G29A, C30U, A31U
DNA 1: CAATCTGAATTCCGGTCTCCC
DNA 2: TGGTGGCTACGACGGGATT
B14: AAACUUG (DNA:RNA)
RNA: B1 RNA with U26A, U27A, A28C, C29U, A30U
DNA 1: CAATCTGAATTCCGGTCTCCC
DNA 2: TGGTGGCTACGACGGGATT
B15: CUCACCC (DNA:RNA)
RNA: B1 RNA with A25C, U27C, A30C, G31C
DNA 1: CAATCTGAATTCCGGTCTCCC
DNA 2: TGGTGGCTACGACGGGATT
B16: AACGCAA (DNA:RNA)
RNA: B1 RNA with U26A, U27C, A28G, G31A
DNA 1: CAATCTGAATTCCGGTCTCCC
DNA 2: TGGTGGCTACGACGGGATT
B17: CCUCACG (DNA:RNA)
RNA: B1 RNA with A25C, U26C, A28C, C29A, A30C
DNA 1: CAATCTGAATTCCGGTCTCCC
DNA 2: TGGTGGCTACGACGGGATT
B18: CAAGGGU (DNA:RNA)
RNA: B6 RNA with G26A, C27A, U28G, C30G, A31U
DNA 1: CAATCTGAATTCCGGTCTCCC
DNA 2: TGGTGGCTACGACGGGATT
B19: UUGAUGA (DNA:RNA)
RNA: B1 RNA with A25U, U27G, C29U, A30G, G31A
DNA 1: CAATCTGAATTCCGGTCTCCC
DNA 2: TGGTGGCTACGACGGGATT
B20: UUGAUUC (DNA:RNA)
RNA: B1 RNA with A25U, U27G, C29U, A30U, G31C
DNA 1: CAATCTGAATTCCGGTCTCCC
DNA 2: TGGTGGCTACGACGGGATT
B21: UUUCUGA (DNA:RNA)
RNA: B1 RNA with A25U, A28C, C29U, A30G, G31A
DNA 1: CAATCTGAATTCCGGTCTCCC
DNA 2: TGGTGGCTACGACGGGATT
B22: UUGUUGA (DNA:RNA)
RNA: B6 RNA with C25U, G26U, C27G, G29U, C30G
DNA 1: CAATCTGAATTCCGGTCTCCC
DNA 2: TGGTGGCTACGACGGGATT
B23: UUGAGAG (DNA:RNA)
RNA: B1 RNA with A25U, U27G, C29G
DNA 1: CAATCTGAATTCCGGTCTCCC
DNA 2: TGGTGGCTACGACGGGATT
B24: UUGAGUC (DNA:RNA)
RNA: B1 RNA with A25U, U27G, C29G, A30U, G31C
DNA 1: CAATCTGAATTCCGGTCTCCC
DNA 2: TGGTGGCTACGACGGGATT
B25: UUUCAGA (DNA:RNA)
RNA: B1 RNA with A25U, A28C, C29A, A30G, G31A
DNA 1: CAATCTGAATTCCGGTCTCCC
DNA 2: TGGTGGCTACGACGGGATT
B26: UCCUUGA (DNA:RNA)
RNA: B6 RNA with C25U, G26C, G29U, C30G
DNA 1: CAATCTGAATTCCGGTCTCCC
DNA 2: TGGTGGCTACGACGGGATT
B27: UUCUGAA (DNA:RNA)
RNA: B6 RNA with C25U, G26U, C30A
DNA 1: CAATCTGAATTCCGGTCTCCC
DNA 2: TGGTGGCTACGACGGGATT
B28: UUGAGUG (DNA:RNA)
RNA: B1 RNA with A25U, U27G, C29G, A30U
DNA 1: CAATCTGAATTCCGGTCTCCC
DNA 2: TGGTGGCTACGACGGGATT
B29: UUGAUUG (DNA:RNA)
RNA: B1 RNA with A25U, U27G, C29U, A30U
DNA 1: CAATCTGAATTCCGGTCTCCC
DNA 2: TGGTGGCTACGACGGGATT
B30: UUGAUCC (DNA:RNA)
RNA: B1 RNA with A25U, U27G, C29U, A30C, G31C
DNA 1: CAATCTGAATTCCGGTCTCCC
DNA 2: TGGTGGCTACGACGGGATT
B31: UCUCAAG (DNA:RNA)
RNA: B1 RNA with A25U, U26C, A28C, C29A
DNA 1: CAATCTGAATTCCGGTCTCCC
DNA 2: TGGTGGCTACGACGGGATT

Substitutions are numbered along the chain they refer to; changes in the protein carry UniProt numbers. In all, about 16,000 sequences were measured (“ka relative to ugcaugu”: median about 0.0091, highest 2% from about 0.032 on). The sample as a whole holds a higher share of the highest values than the screen did.

In this assay the target is T1, RBFOX1 RRM. The assay is described as follows: EMSA; HiTS-Eq, 1 nM pool, 10 min; buffer printed only for the single-RNA assays: 10 mM Tris pH 7.5, 150 mM NaCl, 3.4 mM EDTA, 0.001% NP-40, 30 C. The conditions noted are these: tags: His6 N-terminal (pET28a); label: 5' 32P. The method in brief: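 Purified RbFox RRM, wild type or mutant, was incubated for 10 min in 50 µL with 1 nM of a 5′-radiolabelled RNA pool carrying 7 randomized nucleotides, whose flanks were annealed to DNA oligonucleotides, over a series of increasing protein concentrations. Unbound RNA was resolved on 8% native PAGE, cut out, reverse-transcribed, barcoded by PCR and sequenced on an Illumina HiSeq 2500. Relative association constants were derived from changes in read counts for each RNA species versus the control reaction and normalised to the cognate motif.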
A general note: Mobility shift assays separate free from complexed probe on a gel.
Take B1: the binding signal was 0.0056 KA relative to UGCAUGU.
The result for B2 reads 0.0147 KA relative to UGCAUGU.
For B3, the binding signal is 0.0105 KA relative to UGCAUGU.
Take B4: the binding signal is 0.0321 KA relative to UGCAUGU.
In the case of B5, the binding signal was 0.0144 KA relative to UGCAUGU.
The result for B6 reads 0.0198 KA relative to UGCAUGU; that for B7, 0.0378 KA relative to UGCAUGU; that for B8, 0.0261 KA relative to UGCAUGU.
Take B9: the binding signal was 0.0127 KA relative to UGCAUGU.
The result for B10 reads 0.00942 KA relative to UGCAUGU; that for B11, 0.0026 KA relative to UGCAUGU; that for B12, 0.00242 KA relative to UGCAUGU.
As for B13, the binding signal was 0.00649 KA relative to UGCAUGU.
For B14, the binding signal is 0.0047 KA relative to UGCAUGU.
As for B15, the binding signal is 0.00285 KA relative to UGCAUGU.
Regarding B16, the binding signal was 0.00455 KA relative to UGCAUGU.
With B17, the binding signal was 0.00492 KA relative to UGCAUGU.
With B18, the binding signal was 0.00279 KA relative to UGCAUGU.
As to B19, the binding signal was 0.0228 KA relative to UGCAUGU.
Consider B20, for which the binding signal is 0.0169 KA relative to UGCAUGU.
The result for B21 reads 0.0328 KA relative to UGCAUGU; that for B22, 0.0329 KA relative to UGCAUGU.
As to B23, the binding signal is 0.0165 KA relative to UGCAUGU.
Take B24: the binding signal is 0.0173 KA relative to UGCAUGU.
In the case of B25, the binding signal was 0.0123 KA relative to UGCAUGU.
Turning to B26, the binding signal was 0.0113 KA relative to UGCAUGU.
With B27, the binding signal is 0.0233 KA relative to UGCAUGU.
For B28 the value was 0.0333 KA relative to UGCAUGU.
For the molecule B29, the binding signal was 0.0356 KA relative to UGCAUGU.
On to B30, for which the binding signal was 0.0141 KA relative to UGCAUGU.
With B31, the binding signal is 0.00583 KA relative to UGCAUGU.

Source of the values: publication PMC9911399, “Two distinct binding modes provide the RNA-binding protein RbFox with extraordinary sequence specificity”.
